# Laboratory results published in PubChem BioAssay.
# Test: compound effects on lung adenocarcinoma cell viability – A549, calcein-AM fluorescence, 48 h, basal, profiling panel (AID 1162); note: test concentration not given here
# Conditions: higher = more signal
row,SMILES,z-score
1,Cc1cc(C)c(C(O)C2C=CC3C(=O)N(c4ccccc4)C(=O)C3N2Nc2ccccc2)c(C)c1 (configuration not stated),0.479
2,O=C1O[C@H](c2ccccc2)[C@H](c2ccccc2)N2[C@H]1[C@@H](C(=O)N1CCN(c3ncccn3)CC1)[C@]1(C(=O)Nc3ccc(C#CCCO)cc31)[C@H]2c1ccc(OCCO)cc1,-0.696
3,O=C1CSC(c2cccc([N+](=O)[O-])c2)N1c1ccccc1 (configuration not stated),-0.295
4,COC(=O)C(CC#Cc1ccc2c(c1)[C@]1(C(=O)N2)[C@H](c2ccc(O)cc2)N2[C@H](c3ccccc3)[C@H](c3ccccc3)OC(=O)[C@H]2[C@@H]1C(=O)O)C(=O)OC,0.391
5,COCCCNC(=O)[C@@]1(Cc2ccccc2I)c2ccccc2C(=O)N(Cc2ccccc2Cl)[C@H]1c1ccc(CO)cc1,-0.119
6,COC(=O)[C@]1(Cc2ccccc2CN=[N+]=[N-])N=C(c2ccc(OCCCO)cc2)O[C@@H]1c1ccccc1,-3.05
7,CN(C)CCCCCCNC(=O)[C@@H]1C[C@@H]2C(=O)NCC(=O)N2[C@@H]1c1ccc(O)cc1,-0.627
8,COC(=O)c1ccc(OC)c(/C=C\CC(CCc2ccccc2)OC(=O)c2ccncc2)c1 (configuration not stated),-0.568
9,CCOC(=O)C[C@H]1[C@H](OC(=O)Cc2ccc3c(c2)OCO3)[C@@H](NC(=O)c2ccccc2)c2cc(OCCCO)ccc2N1C(=O)c1ccc2ccccc2n1,1.86
10,CCCNC(=O)[C@@]1(Sc2ccc(C)cc2)CC(=O)N(Cc2ccccc2)[C@@H]1c1ccc(CO)cc1I,-0.422
11,CC1(C)[C@@H]2CC(C(O)C3C=CC4C(=O)N(c5ccccc5)C(=O)C4N3Nc3ccccc3F)=C[C@@H]1C2 (some centres not stated),0.604
12,COc1ccc(C#Cc2ccc3c(c2)[C@]2(C(=O)N3)[C@H](C(N)=O)[C@H]3C(=O)O[C@H](c4ccccc4)[C@H](c4ccccc4)N3[C@@H]2c2ccc(O)cc2)cc1,-0.765
13,COc1ccc([Si](C)(C)[C@@H]2[C@@H](CCO)O[C@]3(C(=O)N(Cc4ccc(N5C(=O)c6ccccc6Oc6ccccc65)cc4)c4ccccc43)[C@H]2C)cc1,-0.738
14,NC(=O)NCC#Cc1ccc2c(c1)[C@]1(C(=O)N2)[C@H](c2ccc(O)cc2)N2[C@H](c3ccccc3)[C@H](c3ccccc3)OC(=O)[C@H]2[C@@H]1C(=O)NC[C@H](O)c1ccccc1,0.544
15,CO[C@H]1O[C@H](CO)[C@@H](OC(=O)c2ccc(Br)cc2)[C@@H]2OC(=O)[C@H](Cc3cccc(Br)c3)C/C=C/C[C@@H](Cc3cccc(Br)c3)C(=O)O[C@@H]12,-0.0692
16,CO[C@H]1O[C@H](CO)[C@@H](OC(=O)Nc2cccc(F)c2)[C@H](OC(=O)Nc2ccc3c(c2)OCO3)[C@H]1OC(=O)Nc1ccc2c(c1)OCO2,-0.598
17,CC(C)C[C@H]1NC(=O)[C@H](C)NC(=O)[C@@]23C(=O)N[C@@H](Cc4ccccc4)C2[C@H](C)[C@@]2(C)O[C@H]2C3/C=C/C/C=C\CNC1=O (some centres not stated),-0.0541
18,Cc1ccc(C(C)CC(O)C2C=CC3C(=O)N(Cc4ccccc4)C(=O)C3N2n2cnnc2)o1 (configuration not stated),-0.732
19,COCCCNC(=O)[C@@]1(Cc2ccccc2)COC(c2ccc(OCCCO)cc2)=N1,0.654
20,O=C1c2ccccc2[C@](Cc2ccccc2I)(C(=O)NC2CC2)[C@H](c2ccc(CO)cc2)N1Cc1ccccc1Cl,-0.138
21,CCOC(=O)C[C@H]1[C@H](OC(=O)Cc2ccc3c(c2)OCO3)[C@@H](NC(=O)c2ccccc2)c2cc(OCCCO)ccc2N1C(=O)c1ccccc1,-0.11
22,CCOC(=O)C1=CC[C@@H](c2ccc(N(CC)CC)cc2)N(S(=O)(=O)c2ccc(C)cc2)[C@H]1c1ccc([N+](=O)[O-])cc1,-0.112
23,COC(=O)C(CC#Cc1ccc2c(c1)[C@]1(C(=O)N2)[C@H](C(=O)N2CCc3cc(OC)c(OC)cc3C2)[C@H]2C(=O)O[C@H](c3ccccc3)[C@H](c3ccccc3)N2[C@@H]1c1ccc(OCCO)cc1)C(=O)OC,0.968
24,CC(C)N1C(=O)c2ccccc2[C@](C)(C(=O)O)[C@@H]1c1ccc(CO)cc1,-0.786
25,C=CCC(OC(C)=O)[C@@H]1[C@@H](N(Cc2ccc(-c3ccccc3)cc2)C(=O)c2cccc3ccccc23)c2cc(OCCCO)ccc2N1C(=O)c1ccc2ccccc2n1 (some centres not stated),0.479
26,[N-]=[N+]=Nc1ccccc1[C@H]1OC(c2ccc(OCCCO)cc2)=N[C@@]1(Cc1ccccc1)C(=O)NCc1ccccc1,-1.16
27,COCCCNC(=O)[C@]1(CCS(=O)(=O)c2ccccc2)N=C(c2ccc(OCCCO)cc2)O[C@@H]1c1ccccc1,1.73
